Compound activity as filed in PubChem BioAssay.
Shiga toxin inh – A qHTS for Small Molecule Inhibitors of Shiga Toxin; AID 2315, 2010; Vero cells, Shiga toxin protein synthesis inhibition reporter; actives 9.2% (n = 290,000); inhibition, % at 38.7 µM; in the data active = inhibition mostly above about 28%, no sharp cut-off; inactive = mostly below about 43%
NS1 inh – qHTS Assay for Inhibitors of Influenza NS1 Protein Function; Potency, µM (series often up to 46.1 µM); actives 0.4% (n = 270,000); note: actives are rising curves; nearly all actives have a fitted effect of over 50% in size
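Growth recovery, yeast-based: influenza A NS1 expressed in S. cerevisiae causes slow growth, and suppressors are detected by OD600. The parent strain without NS1 is used as positive control.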
CHX counter – Cycloheximide Counterscreen for Small Molecule Inhibitors of Shiga Toxin | cell reporter, cycloheximide protein synthesis inhibition counterscreen | max response, % | actives 12% (n = 300,000) | AID 2314, 2010; in the data active = max response mostly above about 13%, no sharp cut-off; inactive = mostly below about 14%; note: read at 38.3 µM for the half of the compounds with a filed dose
LmPK inhibitor – qHTS Assay for Inhibitors of Leishmania Mexicana Pyruvate Kinase (LmPK). Potency, µM (titrated, usually from 57.5 µM), usual class: inhibitors. purified LmPK, Kinase-Glo ATP luminescence, 1 h. AID 1721, 2009. Q27686. actives 0.37% (n = 290,000); active = well fitted curve in the direction sought with a large enough effect; inconclusive = small, poorly fitted or top-dose-only effect, or another doubt; inactive = no such curve, though single readings can be large; an effect the other way counts as inactive or inconclusive
Target sequence (Q27686 whole entry, looked up): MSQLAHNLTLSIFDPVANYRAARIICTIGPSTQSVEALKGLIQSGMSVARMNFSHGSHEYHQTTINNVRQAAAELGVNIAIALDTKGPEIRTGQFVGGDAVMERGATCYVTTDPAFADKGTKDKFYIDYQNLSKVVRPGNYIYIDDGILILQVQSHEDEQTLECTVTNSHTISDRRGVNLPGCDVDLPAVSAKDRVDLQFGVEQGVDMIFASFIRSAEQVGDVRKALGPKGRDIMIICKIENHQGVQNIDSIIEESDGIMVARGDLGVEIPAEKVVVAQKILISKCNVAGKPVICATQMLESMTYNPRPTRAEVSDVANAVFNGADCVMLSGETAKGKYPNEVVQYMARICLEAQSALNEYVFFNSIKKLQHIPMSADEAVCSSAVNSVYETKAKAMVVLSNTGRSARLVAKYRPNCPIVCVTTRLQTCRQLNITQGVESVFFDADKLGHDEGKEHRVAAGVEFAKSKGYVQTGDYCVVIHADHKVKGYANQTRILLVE
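Purified LmPK (0.1 nM) with 0.5 mM PEP and 0.1 mM ADP in imidazole buffer pH 7.2 with MgCl2/KCl, 1 h at room temperature. ATP formed was read by luciferase luminescence and normalized to no-enzyme and uninhibited controls.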
TbPYK inhibitor – qHTS of Trypanosoma Brucei Inhibitors. actives 0.12% (n = 410,000). TbPYK enzyme, Kinase-Glo Plus ATP luminescence, 45 min. Potency, µM (doses to about 76.8 µM), usual class: inhibitors. pyruvate kinase (Trypanosoma brucei), Q57TT1; active = well fitted curve in the direction sought with a large enough effect; inconclusive = small, poorly fitted or top-dose-only effect, or another doubt; inactive = no such curve, though single readings can be large; an effect the other way counts as inactive or inconclusive; note: nearly all actives have a fitted effect of over 50% in size
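ADP (130 uM final) triggers the TbPYK reaction after compound addition; incubation is 45 min at room temperature. Kinase-Glo Plus is then added and luminescence imaged. Normalized data are fitted to concentration-effect curves.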
SARS PLpro yeast – qHTS of Yeast-based Assay for SARS-CoV PLP. S. cerevisiae expressing SARS-CoV PLpro, growth rescue. Potency, µM (highest dose often 32.9 µM), hits mostly activators. actives 0.19% (n = 330,000). AID 485353, 2010; note: nearly all actives have a fitted effect of over 55% in size
NS1 inh valid – Assay for Inhibitors of Influenza NS1 Protein Function: Hit Validation. shares compounds with NS1 inh. influenza NS1 function cell assay, 15-point titration. activity change, negative = inhibition, % at 32.9 µM. 1,400 tested, under 10 active
PR8 titer – Assay for Inhibitors of Influenza NS1 Protein Function: Influenza virus replication assay in MDCK cells infected with virus A/PR/8/34; shares compounds with NS1 inh; MDCK infected influenza A/PR/8/34, virus titer TCID50; hits give low values; virus titer (log TCID50), log10 TCID50 at 5 µM; actives 30% (n = 95); call rule not given here
A number is an active result; – = inactive; ? = inconclusive; · = no result shown; [ ] = remark or other dose. Only a selection was taken, and hits are over-represented in it overall. Unless noted, calls come from the whole dose curve.

SMILES	Shiga toxin inh	NS1 inh	CHX counter	LmPK inhibitor	TbPYK inhibitor	SARS PLpro yeast	NS1 inh valid	others
Cc1cc(C)c(S(C)(=O)=O)c(Oc2ccccc2C)n1	–	1µM	–	–	–	–	–
COc1ccccc1N1CCN(C(=O)/C=C/c2ccccc2)CC1	–	–	–	–	–	–	·
COc1ccc(-c2nc(CCNC(=O)c3cccs3)cs2)cc1OC	·	·	·	·	–	·	·
Cc1ccccc1Nc1nnc(C)c(=O)n1N	–	1.8µM	–	–	–	–	–
O=C(O)CC(c1cccc2ccccc12)N1Cc2ccccc2C1=O (stereo unspecified)	–	?	–	–	–	–	–
CCOC(=O)N1CCC(NC(=O)c2ccc3c(c2)sc2nc(-c4ccccc4)cn23)CC1	69	?	39	–	–	–	–	PR8 titer=7.5
O=C(c1cccc(F)c1)N1CCC2(CCCN(Cc3cc(C(F)(F)F)cc(C(F)(F)F)c3)C2)CC1	·	·	·	·	–	·	·
CSc1ccc(CNC(=O)CCc2c(C)nn(-c3ccc(N4CCCC4)nn3)c2C)cc1	·	·	·	·	–	·	·
COC(=O)c1cc(Nc2cc(C)c3ccc(O)cc3n2)cc(C(=O)OC)c1	–	–	–	–	–	–	·
O=C(NCCc1ccccc1)c1nn(-c2ccc(F)cc2)nc1CO	·	·	·	·	–	·	·
CC(=O)c1sc(NC(=O)CCc2ccccc2)nc1C	·	·	·	·	–	·	·
Cc1ccc(OCCCCn2c(CCNC(=O)C(C)(C)C)nc3ccccc32)cc1	·	·	·	·	–	·	·
O=C(O)CC/C(=C\c1ccc(Cl)c([N+](=O)[O-])c1)c1nc2ccccc2s1	–	–	–	–	–	–	·
CNC(=O)c1ccccc1S(=O)(=O)c1ccccc1C#N	–	?	–	–	–	–	–
Cn1c2ccccc2c2cnn(CC(=O)Nc3ccccc3C(F)(F)F)c(=O)c21	·	·	·	·	–	·	·
CC(Sc1nc(N)cc(=O)[nH]1)C(=O)Nc1cccc(Cl)c1 (stereo unspecified)	–	10µM	–	–	–	–	–
C=CCn1nc2n(c1=O)-c1ccccc1SC2	–	–	–	–	–	–	·
C=CCN1C(=O)CS/C1=C(\C#N)S(=O)(=O)c1ccc(C)cc1	–	1.6µM	–	–	–	–	–
N/C(=N\OC(=O)c1cccc(Br)c1)c1ccc(Br)cc1	–	–	–	–	–	–	·
CN(Nc1cccc(Cl)c1)c1cccc(Cl)c1	·	·	·	·	–	·	·
CCCN(CCC)C1=N/C(=C\c2ccco2)C(=O)N1c1ccccc1	–	1.1µM	–	–	–	–	–
Cc1sc2ncnc(SCC(=O)c3ccc(Cl)s3)c2c1C	–	7.08µM	–	–	·	–	–
O=C(/C=C/c1cccs1)Nc1ccc(N2CCOCC2)c(S(=O)(=O)Nc2cc(Cl)ccc2Cl)c1	–	–	–	–	–	–	·
Cn1cc([N+](=O)[O-])c(C(=O)n2cccn2)n1	–	?	–	–	–	–	–
COc1ccc(NC(=S)N(CCc2c(C)[nH]c3ccc(C)cc23)Cc2cccs2)cc1	–	11µM	–	–	–	–	–
SMILES	Shiga toxin inh	NS1 inh	CHX counter	LmPK inhibitor	TbPYK inhibitor	SARS PLpro yeast	NS1 inh valid	others
O=C(O)CC1=C(O)C(=O)N(c2ccccc2)C1c1ccc(Br)cc1 (stereo unspecified)	–	7.9µM	–	–	–	–	–
CC(=O)N1CCN(c2ccc(NC(=O)c3cc4ccccc4o3)cc2)CC1	–	–	–	–	–	–	·
Cc1ccc(S(=O)(=O)c2cc3c(=O)n4ccccc4nc3n(CC3CCCO3)c2=N)cc1C (stereo unspecified)	–	8.9µM	–	–	–	–	?
CN(C)C(CNS(=O)(=O)c1ccc(Cl)cc1F)c1ccco1 (stereo unspecified)	·	·	·	·	–	·	·
CCN(CC)c1nc2c3c(nc4c(c3c1C#N)CC(=O)N4c1ccc(Cl)cc1)NC(C)=N2	–	14.1µM	–	–	–	–	–
Cc1cc2cc(CNC(=O)c3ccc(S(=O)(=O)N4CCCCC4)cc3)ccc2[nH]1	–	11µM	–	–	–	–	–
CCOCCCNS(=O)(=O)c1ccc(NC(=O)Cc2c(F)cccc2Cl)cc1	–	?	–	–	–	–	–	PR8 titer=–
Cc1ccc(-c2cc(-c3ccccc3O)nc(N/N=C/c3cccnc3)n2)cc1	–	–	–	–	–	–	·
O=C(CCSc1ccc(Cl)cc1)NC1CCCCC1	–	?	–	–	–	–	–
Cc1ccc(NC(=O)COC(=O)c2ccc3c(c2)OCO3)cc1S(=O)(=O)N1CCCCC1	–	10µM	–	–	–	–	–
O=C(CSc1ncn(-c2ccccc2)n1)Nc1nccs1	–	–	–	–	·	–	·
COc1ccc(OC)c(S(=O)(=O)NCCc2sc(-c3ccc(C)cc3)nc2C)c1	·	·	·	·	–	·	·
Cc1ccc(-c2csc(NC(=O)c3ccc(S(=O)(=O)N4CCc5ccccc54)cc3)n2)cc1	–	–	–	–	–	–	·
Cc1ccc(C)c(NC(=O)CCN2C(=O)[C@@H]3Cc4ccccc4CN3C2=O)c1	–	–	–	–	–	–	·
O=C(c1cc(C(=O)NCc2ccccc2)c(=O)n(Cc2ccccc2)c1)c1cc(Cl)ccc1O	–	–	–	–	–	–	·
COc1ccc(NC(=O)CC2C(=O)N(c3cccc(OC)c3)C(=O)N2CCc2cccs2)cc1 (stereo unspecified)	·	·	·	·	–	·	·
Nc1nc(=S)c2ncn(C3OC(CO)CC3O)c2[nH]1 (stereo unspecified)	·	·	·	·	–	·	·
